In PubChem BioAssay (NCATS):
Inconclusive results are not listed. Activity calls are given as the source filed them. Calls come from the whole dose curve; as a rule, active = well fitted curve in the direction sought with a large enough effect in the signal ratio, with a control signal flat (not every such curve was filed as active); inconclusive = small, poorly fitted or top-dose-only effect, or a change in a side signal; inactive = no such curve, though single readings can be large or run the other way; the % refers to the signal ratio.

Experiment: qHTS Assay for Identification of Small Molecule Inducers of Hypoxia Response (AID 2120)
Settings: hypoxia response reporter cells, beta-lactamase ratio readout; series mostly up to 104 µM
How it was run: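 HRE-bla ME-180 cells in Opti-MEM with 0.5% dialyzed FBS, pre-plated 4-5 h, then compound titration for 17 h at 37 degrees Celsius. CCF4 loaded 2.5 h at room temperature; 460/530 nm ratio gave %Activity and AC50 for induction.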

SMILES | outcome
CCCC(C)(COC(N)=O)COC(N)=O | inactive
CCC(C)(C)c1ccc(O)cc1 | inactive
COc1cc(OC)c(OC)cc1C=O | inactive
O=C(O)CCCc1ccc(N(CCCl)CCCl)cc1 | inactive
C[C@]1(O)CC[C@H]2[C@@H]3CCC4=CC(=O)CC[C@]4(C)[C@@]3(F)[C@@H](O)C[C@@]21C | inactive
CC(C)NC(C)C | inactive
COC(=O)C(c1ccccc1)C1CCCCN1 (stereo not drawn) | inactive
C[C@]12CCC(=O)C=C1CC[C@@H]1[C@@H]2CC[C@@]2(C)[C@H]1CC[C@]2(C)O | inactive
COP(=S)(OC)Oc1ccc(SC)c(C)c1 | inactive
Oc1ccc(Cl)cc1 | inactive
CCOC(=O)CC(SP(=S)(OC)OC)C(=O)OCC (stereo not drawn) | inactive
Nc1ccccc1 | inactive
Nc1ccccc1C(=O)O | inactive
